Measurements taken from publication PMC7862700, “An all-to-all approach to the identification of sequence-specific readers for epigenetic DNA modifications on cytosine”.

Key:
Assay in all cases: DAPPL (digital affinity profiling via proximity ligation, sequencing); 10 mM Tris-HCl pH 7.5, 50 mM NaCl, 1 mM DTT, 4% glycerol, room temperature, 30 min; GST-TFs on glutathione beads, 16-mer random dsDNA library, 0.1% formaldehyde crosslink after washing; high values mean tight binding
Conditions in all cases: protein: recombinant; tags: N-terminal GST; dsDNA, one strand shown
[1] = biological target: T1, ERF (Homo sapiens, UniProt P50548 1-548)
T1 sequence: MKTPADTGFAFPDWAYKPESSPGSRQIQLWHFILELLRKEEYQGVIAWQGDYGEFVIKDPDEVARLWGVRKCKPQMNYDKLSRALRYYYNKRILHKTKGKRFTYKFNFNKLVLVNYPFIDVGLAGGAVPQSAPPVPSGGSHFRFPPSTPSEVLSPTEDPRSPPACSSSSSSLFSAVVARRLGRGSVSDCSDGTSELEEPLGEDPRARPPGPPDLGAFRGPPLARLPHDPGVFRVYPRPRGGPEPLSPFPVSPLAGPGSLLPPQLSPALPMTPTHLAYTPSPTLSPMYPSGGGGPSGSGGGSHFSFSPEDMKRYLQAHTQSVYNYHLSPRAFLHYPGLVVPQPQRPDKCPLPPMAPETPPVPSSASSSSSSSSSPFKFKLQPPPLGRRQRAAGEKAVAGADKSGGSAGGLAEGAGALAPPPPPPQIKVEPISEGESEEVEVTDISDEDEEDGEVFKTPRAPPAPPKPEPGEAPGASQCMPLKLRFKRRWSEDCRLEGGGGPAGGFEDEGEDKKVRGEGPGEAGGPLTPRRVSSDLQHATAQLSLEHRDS
Summary of the method: (§1)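 In yeast, human transcription factors were expressed with a GST fusion, then pulled down on glutathione beads and given DNA barcodes. Pooled with a tag-only sample, they were exposed to 200 nmole of a 16-mer random double-stranded DNA library (Tris/NaCl/DTT/glycerol buffer, room temperature, 30 min), washed, crosslinked with 0.1% formaldehyde, proximity-ligated using BsaI/T4 ligase for 1 h at 37 °C, PCR-amplified and read on an Illumina NextSeq500. Each hexamer's frequency of reads for a factor, divided by the matching frequency for the tag-only sample, gives the binding signal.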

[2] = biological target: T2, ETV3L (Homo sapiens, UniProt Q6ZN32 1-361)
T2 sequence: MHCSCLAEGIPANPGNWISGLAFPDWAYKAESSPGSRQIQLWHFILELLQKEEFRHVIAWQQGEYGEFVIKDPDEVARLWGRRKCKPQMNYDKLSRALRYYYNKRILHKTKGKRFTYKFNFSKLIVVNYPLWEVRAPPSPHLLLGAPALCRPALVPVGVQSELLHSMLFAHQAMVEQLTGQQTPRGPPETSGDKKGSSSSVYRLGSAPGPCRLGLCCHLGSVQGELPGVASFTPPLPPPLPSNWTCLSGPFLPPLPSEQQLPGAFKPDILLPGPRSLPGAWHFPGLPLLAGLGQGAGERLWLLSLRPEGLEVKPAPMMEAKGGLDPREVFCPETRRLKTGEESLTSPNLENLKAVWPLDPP
Summary of the method: as §1

[3] = biological target: T3, ETS2 (Homo sapiens, UniProt P15036 1-469)
T3 sequence: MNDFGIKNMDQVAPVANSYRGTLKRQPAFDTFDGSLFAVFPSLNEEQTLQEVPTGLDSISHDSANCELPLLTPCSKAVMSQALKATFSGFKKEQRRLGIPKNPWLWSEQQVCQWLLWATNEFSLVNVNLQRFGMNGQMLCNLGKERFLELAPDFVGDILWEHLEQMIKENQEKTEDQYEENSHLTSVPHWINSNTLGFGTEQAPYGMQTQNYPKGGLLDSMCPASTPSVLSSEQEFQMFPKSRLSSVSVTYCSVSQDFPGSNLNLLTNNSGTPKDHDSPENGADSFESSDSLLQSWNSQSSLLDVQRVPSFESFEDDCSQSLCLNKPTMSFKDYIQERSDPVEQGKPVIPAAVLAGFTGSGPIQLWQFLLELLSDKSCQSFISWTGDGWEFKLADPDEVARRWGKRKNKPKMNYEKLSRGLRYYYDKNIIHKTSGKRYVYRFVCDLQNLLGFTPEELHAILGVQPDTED
Summary of the method: as §1

[4] = biological target: T4, SPDEF (Homo sapiens, UniProt O95238 1-335)
T4 sequence: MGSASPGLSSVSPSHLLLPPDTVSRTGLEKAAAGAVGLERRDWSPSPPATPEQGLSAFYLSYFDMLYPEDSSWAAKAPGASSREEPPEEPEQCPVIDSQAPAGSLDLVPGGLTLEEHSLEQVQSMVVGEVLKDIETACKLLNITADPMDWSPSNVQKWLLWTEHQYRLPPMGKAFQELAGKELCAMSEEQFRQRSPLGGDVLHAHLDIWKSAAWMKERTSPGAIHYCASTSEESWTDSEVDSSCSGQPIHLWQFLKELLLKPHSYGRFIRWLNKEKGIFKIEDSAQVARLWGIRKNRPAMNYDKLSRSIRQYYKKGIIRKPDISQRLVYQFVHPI
Summary of the method: as §1

[5] = biological target: T5, ETV7 (Homo sapiens, UniProt Q9Y603 1-341)
T5 sequence: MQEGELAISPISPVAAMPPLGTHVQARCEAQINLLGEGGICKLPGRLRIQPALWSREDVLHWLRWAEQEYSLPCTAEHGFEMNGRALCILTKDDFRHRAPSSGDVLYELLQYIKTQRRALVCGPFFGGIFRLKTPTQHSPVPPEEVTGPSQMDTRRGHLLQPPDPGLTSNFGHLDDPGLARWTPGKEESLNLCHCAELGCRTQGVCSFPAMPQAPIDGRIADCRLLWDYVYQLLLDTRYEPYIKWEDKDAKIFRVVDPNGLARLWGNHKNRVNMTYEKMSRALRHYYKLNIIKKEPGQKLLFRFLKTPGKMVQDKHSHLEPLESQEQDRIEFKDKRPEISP
Summary of the method: as §1

[6] = biological target: T6, ELF5 (Homo sapiens, UniProt Q9UKW6-2 1-255)
T6 sequence: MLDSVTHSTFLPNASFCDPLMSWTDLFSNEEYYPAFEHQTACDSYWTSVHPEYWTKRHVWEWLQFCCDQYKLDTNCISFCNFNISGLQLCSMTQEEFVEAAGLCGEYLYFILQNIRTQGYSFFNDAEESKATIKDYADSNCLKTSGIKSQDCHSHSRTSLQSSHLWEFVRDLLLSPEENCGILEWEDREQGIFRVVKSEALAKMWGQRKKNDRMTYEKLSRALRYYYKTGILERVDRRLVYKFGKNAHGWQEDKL
Summary of the method: as §1

[7] = biological target: T7, ETV3 (Homo sapiens, UniProt P41162-2 1-143)
T7 sequence: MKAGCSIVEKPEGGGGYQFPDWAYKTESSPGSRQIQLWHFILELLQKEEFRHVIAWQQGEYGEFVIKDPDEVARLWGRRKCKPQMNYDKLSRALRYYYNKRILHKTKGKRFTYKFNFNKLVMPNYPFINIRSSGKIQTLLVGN
Summary of the method: as §1

[8] = biological target: ETV6 (Homo sapiens, UniProt P41212 1-452)
Summary of the method: as §1

Sequence of ETV6 (P41212 whole entry): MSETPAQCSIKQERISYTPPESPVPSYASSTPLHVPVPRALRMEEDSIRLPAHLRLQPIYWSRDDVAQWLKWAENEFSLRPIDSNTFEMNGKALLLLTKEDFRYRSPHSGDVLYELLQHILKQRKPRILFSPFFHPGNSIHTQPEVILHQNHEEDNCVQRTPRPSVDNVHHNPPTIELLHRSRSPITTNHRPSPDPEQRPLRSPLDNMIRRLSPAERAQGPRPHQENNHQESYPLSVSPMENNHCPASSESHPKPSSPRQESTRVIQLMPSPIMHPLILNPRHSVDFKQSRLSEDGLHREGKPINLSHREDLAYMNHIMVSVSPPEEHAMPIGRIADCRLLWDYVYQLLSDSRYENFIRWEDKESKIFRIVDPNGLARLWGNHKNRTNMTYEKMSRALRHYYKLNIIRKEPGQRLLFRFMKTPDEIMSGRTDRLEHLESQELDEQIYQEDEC

Row | Sequence | binding signal [1] | binding signal [2] | binding signal [3] | binding signal [4] | binding signal [5] | binding signal [6] | binding signal [7] | binding signal [8]
1 | TTCTGC | 1.55 fold enrichment (6-mer frequency, TF over GST control) | 1.4 fold enrichment (6-mer frequency, TF over GST control) | 1.33 fold enrichment (6-mer frequency, TF over GST control) | 1.38 fold enrichment (6-mer frequency, TF over GST control) | 1.43 fold enrichment (6-mer frequency, TF over GST control) | 1.38 fold enrichment (6-mer frequency, TF over GST control) | 1.33 fold enrichment (6-mer frequency, TF over GST control) | 1.47 fold enrichment (6-mer frequency, TF over GST control)
2 | CTCATG | 1.18 fold enrichment (6-mer frequency, TF over GST control) | 1.22 fold enrichment (6-mer frequency, TF over GST control) | 1.21 fold enrichment (6-mer frequency, TF over GST control) | 1.18 fold enrichment (6-mer frequency, TF over GST control) | 1.18 fold enrichment (6-mer frequency, TF over GST control) | 1.19 fold enrichment (6-mer frequency, TF over GST control) | 1.22 fold enrichment (6-mer frequency, TF over GST control) | 1.17 fold enrichment (6-mer frequency, TF over GST control)
3 | ATGATA | 1.21 fold enrichment (6-mer frequency, TF over GST control) | 1.22 fold enrichment (6-mer frequency, TF over GST control) | 1.17 fold enrichment (6-mer frequency, TF over GST control) | 1.22 fold enrichment (6-mer frequency, TF over GST control) | 1.16 fold enrichment (6-mer frequency, TF over GST control) | 1.23 fold enrichment (6-mer frequency, TF over GST control) | 1.2 fold enrichment (6-mer frequency, TF over GST control) | 1.18 fold enrichment (6-mer frequency, TF over GST control)
4 | AAAATG | 1.21 fold enrichment (6-mer frequency, TF over GST control) | 1.24 fold enrichment (6-mer frequency, TF over GST control) | 1.21 fold enrichment (6-mer frequency, TF over GST control) | 1.08 fold enrichment (6-mer frequency, TF over GST control) | 1.28 fold enrichment (6-mer frequency, TF over GST control) | 1.24 fold enrichment (6-mer frequency, TF over GST control) | 1.2 fold enrichment (6-mer frequency, TF over GST control) | 1.24 fold enrichment (6-mer frequency, TF over GST control)
5 | TTTAAA | 1.31 fold enrichment (6-mer frequency, TF over GST control) | 1.35 fold enrichment (6-mer frequency, TF over GST control) | 1.26 fold enrichment (6-mer frequency, TF over GST control) | 1.16 fold enrichment (6-mer frequency, TF over GST control) | 1.36 fold enrichment (6-mer frequency, TF over GST control) | 1.19 fold enrichment (6-mer frequency, TF over GST control) | 1.22 fold enrichment (6-mer frequency, TF over GST control) | 1.27 fold enrichment (6-mer frequency, TF over GST control)
6 | GTGCTT | 1.26 fold enrichment (6-mer frequency, TF over GST control) | 1.14 fold enrichment (6-mer frequency, TF over GST control) | 1.25 fold enrichment (6-mer frequency, TF over GST control) | 1.37 fold enrichment (6-mer frequency, TF over GST control) | 1.3 fold enrichment (6-mer frequency, TF over GST control) | 1.41 fold enrichment (6-mer frequency, TF over GST control) | 1.3 fold enrichment (6-mer frequency, TF over GST control) | 1.37 fold enrichment (6-mer frequency, TF over GST control)
7 | AATGAT | 1.18 fold enrichment (6-mer frequency, TF over GST control) | 1.24 fold enrichment (6-mer frequency, TF over GST control) | 1.12 fold enrichment (6-mer frequency, TF over GST control) | 1.13 fold enrichment (6-mer frequency, TF over GST control) | 1.2 fold enrichment (6-mer frequency, TF over GST control) | 1.06 fold enrichment (6-mer frequency, TF over GST control) | 1.21 fold enrichment (6-mer frequency, TF over GST control) | 1.24 fold enrichment (6-mer frequency, TF over GST control)
8 | GATTAC | 1.13 fold enrichment (6-mer frequency, TF over GST control) | 1.07 fold enrichment (6-mer frequency, TF over GST control) | 1.1 fold enrichment (6-mer frequency, TF over GST control) | 1.13 fold enrichment (6-mer frequency, TF over GST control) | 1.08 fold enrichment (6-mer frequency, TF over GST control) | 1.11 fold enrichment (6-mer frequency, TF over GST control) | 1.07 fold enrichment (6-mer frequency, TF over GST control) | 1.13 fold enrichment (6-mer frequency, TF over GST control)
9 | TTCGTC | 1.36 fold enrichment (6-mer frequency, TF over GST control) | 1.23 fold enrichment (6-mer frequency, TF over GST control) | 1.31 fold enrichment (6-mer frequency, TF over GST control) | 1.29 fold enrichment (6-mer frequency, TF over GST control) | 1.22 fold enrichment (6-mer frequency, TF over GST control) | 1.18 fold enrichment (6-mer frequency, TF over GST control) | 1.31 fold enrichment (6-mer frequency, TF over GST control) | 1.23 fold enrichment (6-mer frequency, TF over GST control)
